# Bioassay records: PubChem, National Center for Advancing Translational Sciences (NCATS)
# An excerpt weighted towards active compounds, which were near 2.8% of everything screened.
# PI5P4Ka inh – qHTS for Inhibitors of phosphatidylinositol 5-phosphate 4-kinase (PI5P4K) | max response, % | 1.2% of 330,000 active | Phosphatidylinositol 5-phosphate 4-kinase type-2 alpha (Homo sapiens), P48426 | PI5P4Kalpha enzyme, ADP-Glo luminescence, 60 min; active compounds read low | AID 652105, 2013; active = max response of -50% or lower; inconclusive = between -30% and -50%; inactive = -30% or higher; also: value at the top dose of about 77 µM; % is scaled to controls: 0 for no effect and ±100 for the full control effect
#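 Quantitative HTS of the MLSMR library against PI5P4Kalpha with substrate. ATP added last at 5 microM final; room temperature, 60 minutes. Remaining ATP depleted, ADP converted and read as luminescence.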
# Pol kappa inh – qHTS for Inhibitors of Polymerase Kappa | 0.53% of 400,000 active | DNA polymerase kappa (Homo sapiens), Q9UBT6 | AID 588579, 2011 | purified Pol kappa, fluorescent DNA synthesis assay, 10 min | Potency, µM (titrated, usually from 107 µM), for inactives: top-dose activity, negative = inhibition, hits mostly inhibitors; also: potency is read from the fitted curve at half-maximal effect; % is scaled to controls: 0 for no effect and ±100 for the full control effect
# Target sequence (Q9UBT6 whole entry, looked up): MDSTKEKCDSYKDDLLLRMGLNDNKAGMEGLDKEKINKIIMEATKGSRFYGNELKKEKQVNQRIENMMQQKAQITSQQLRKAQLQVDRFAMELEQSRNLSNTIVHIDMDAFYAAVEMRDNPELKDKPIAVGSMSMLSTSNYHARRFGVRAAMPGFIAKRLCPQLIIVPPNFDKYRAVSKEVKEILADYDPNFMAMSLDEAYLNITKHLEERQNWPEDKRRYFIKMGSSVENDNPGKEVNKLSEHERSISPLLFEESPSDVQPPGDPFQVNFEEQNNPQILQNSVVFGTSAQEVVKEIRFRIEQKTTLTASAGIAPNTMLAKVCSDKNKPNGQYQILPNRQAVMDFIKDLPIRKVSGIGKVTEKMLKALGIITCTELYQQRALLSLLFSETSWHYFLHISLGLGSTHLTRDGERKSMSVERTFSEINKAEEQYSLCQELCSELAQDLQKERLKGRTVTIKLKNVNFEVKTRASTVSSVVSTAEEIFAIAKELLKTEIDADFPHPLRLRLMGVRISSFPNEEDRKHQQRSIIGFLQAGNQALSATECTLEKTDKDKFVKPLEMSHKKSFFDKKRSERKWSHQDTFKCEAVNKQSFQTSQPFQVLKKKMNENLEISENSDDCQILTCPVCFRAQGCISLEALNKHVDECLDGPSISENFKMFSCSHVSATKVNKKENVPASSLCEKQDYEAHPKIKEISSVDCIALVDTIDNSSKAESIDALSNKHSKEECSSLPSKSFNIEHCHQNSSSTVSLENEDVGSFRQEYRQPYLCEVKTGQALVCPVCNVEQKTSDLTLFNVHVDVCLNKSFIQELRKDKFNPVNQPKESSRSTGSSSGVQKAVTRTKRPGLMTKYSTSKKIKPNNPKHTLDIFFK
#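 50 nM final substrate added after 15 min RT preincubation of 10 nM Pol kappa with compound; fluorescence read at 0 and 10 min.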
# POLB inh – qHTS Assay for Inhibitors of DNA Polymerase Beta | P06746 | Pol beta primer extension/strand displacement, fluorescence kinetic | Potency, µM (highest dose often 114 µM), without a hit: top-dose activity change, negative = inhibition, most hits filed as inhibitors | 1.3% of 340,000 active; also: potency is read from the fitted curve at half-maximal effect; % is scaled to controls: 0 for no effect and ±100 for the full control effect
#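 Enzyme-only controls used 10 nM Pol beta; buffer lacking enzyme served as negative control. Compound preincubated 15 min, then 50 nM substrate added; 0 and 10 min reads at room temperature.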
# FEN1 inh – qHTS Assay for the Inhibitors of Human Flap endonuclease 1 (FEN1). Recombinant FEN1 flap cleavage, fluorescence, 15 min. Potency, µM (highest dose often 114 µM), inactives show at the highest dose activity change, negative = inhibition, usual class: inhibitors. 0.35% of 390,000 active; also: potency is read from the fitted curve at half-maximal effect; % is scaled to controls: 0 for no effect and ±100 for the full control effect; nearly all actives have a fitted effect of over 65% in size
#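 Nuclease activity of 10 nM FEN1 was measured after 15 min of room-temperature exposure to titrated compounds, by adding 50 nM flap substrate and reading plates at 0 and 15 min.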
# Pol iota inh – qHTS for Inhibitors of Polymerase Iota. DNA polymerase iota (Homo sapiens), Q9UNA4. Pol iota fluorescent replication assay, 10 min. Potency, µM (series often up to 115 µM), inactives show at the highest dose activity, negative = inhibition, most hits filed as inhibitors. 1% of 390,000 active. AID 588590, 2011; also: potency is read from the fitted curve at half-maximal effect
#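 Pol iota at 10 nM preincubated 15 min with compounds at room temperature; reaction started with fluorescent substrate, 50 nM final. Fluorescence read kinetically at 0 and 10 min; buffer-only wells as negative control.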
# POLH inh – qHTS for Inhibitors of Polymerase Eta; DNA polymerase eta (Homo sapiens), Q9Y253; Potency, µM (series often up to 114 µM), for inactives: at the top dose activity change, negative = inhibition, hits mostly inhibitors; 1.2% of 390,000 active; recombinant Pol eta, fluorescent DNA replication assay; also: potency is read from the fitted curve at half-maximal effect; % is scaled to controls: 0 for no effect and ±100 for the full control effect
#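 Pol eta (10 nM) was preincubated with compounds for 15 min at room temperature, after which fluorescent replication substrate (50 nM final) was added to start the reaction. Fluorescence was read kinetically at 0 and 10 min.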
# * = called active by the depositor; u = inconclusive; x = not tested or not shown; ! = not confirmed by another sample; [ ] = dose if it differs, or a comment. Unless noted, calls follow the shape of the dose curve; as a rule, active = well fitted curve in the direction sought with a large enough effect; inconclusive = small, poorly fitted or top-dose-only effect, or another doubt; inactive = no such curve, though single readings can be large; an effect the other way counts as inactive or inconclusive.
SMILES,PI5P4Ka inh,Pol kappa inh,POLB inh,FEN1 inh,Pol iota inh,POLH inh
O=C(Cc1n[nH]c(=O)[nH]c1=O)N/N=C/c1cccc(O)c1,-17.0,4.2%,0.6%,10.7%,1.4%,-7.9%
COc1cc(/C=N\NC(=O)c2ccc(-c3ccccc3)cc2)cc(OC)c1O,-9.4,u,25.1µM*,u,31.6µM*,u
COc1ccc(CNc2nc(-c3ccccc3OC)nc3ccccc23)c(OC)c1,x,-8.6%[60.1 µM],x,x,x,x
O=C(O)c1ccc(Nc2c3ccccc3nc3ccccc23)cc1,-2.8,-13.9%,-2.2%,-0.5%,111.2%,-10.3%
CC(=O)Nc1cc(NC(C)=O)cc(C(=O)OCC(=O)c2ccc3c(c2)NC(=O)CO3)c1,-6.7,-11.9%,x,-3.7%,u,-20.4%
Cc1cccc(/C=N/n2c(-c3cc(-c4ccccc4)n[nH]3)n[nH]c2=S)c1,-14.0,-4.5%,56.2µM*,-8.3%,4.0%,-3.9%
CC(C)(C)c1ccc(CC(=O)N2CCC2(C)C(=O)NCCC#N)cc1 (centres undefined),-0.3,x,x,x,x,x
Cc1nnc(NC(=O)C(C)Sc2nnc(CNC(=O)c3ccccc3F)n2C)s1 (centres undefined),-4.3,8.0%,x,7.8%,u,-9.8%
COc1cc2c(cc1OC)C(c1ccccc1)N(Cc1ccc(S(=O)(=O)NC(=O)c3ccco3)cc1)CC2 (centres undefined),-2.9,x,x,x,x,x
Cc1ccc2nc(-c3ccco3)c(Cc3ccccc3)n2c1,-16.5,x,x,x,x,x
CCN(CC)CCNC(=O)c1ccc2c(=O)n3nc(Nc4ccccc4OC)sc3nc2c1,x,0.6%,-24.5%,u,5.6%,u
CCOC(=O)N1CCC(N2Cc3cccc(C(=O)NCc4ccc(OC)cc4)c3C2=O)CC1,x,x,15.8µM*,x,x,x
N#C/C(=C\c1ccc(O)c([N+](=O)[O-])c1)C(=O)NCc1ccccc1,-50.3*,-4.9%,2.7%,3.9%,u,-5.7%
N#C/C(=C\c1ccc[nH]1)C(=O)Nc1ccccc1[N+](=O)[O-],-65.0*,u,-5.2%,-14.7%,70.8µM*,u
Cc1ccc(OCC(=O)c2ccc(Cl)s2)c([N+](=O)[O-])n1,-55.8*,u,25.1µM*,-2.7%,u,u
CC(=O)c1ccc(NC(=O)c2ccc3nc(-c4ccco4)c(-c4ccco4)nc3c2)cc1,-109.8*,7.94µM*,2.82µM*,50.1µM*,3.16µM*,2.82µM*
C[C@@H](NC(=O)/C(C#N)=C/c1ccc(O)c(O)c1)c1ccccc1,-2.3,u,9.5%[57.1 µM],u,u,14.1µM*!
Cc1c(Cc2ccccc2)c(=O)oc2cc(OCC(=O)NC(Cc3ccc(Cl)cc3)C(=O)O)ccc12 (centres undefined),4.9,12.3%,7.9%,2.7%,-4.3%,-7.7%
O=S(=O)(Nc1ccccc1)c1cccc2nsnc12,u,u,5.2%,9.7%,56.2µM*,u
NC(=S)NNc1cccc2cccnc12,-28.6,-15.9%,-10.5%,-30.3%,11.2µM*,2.5%
C=CCSc1nc(-c2ccccc2)c(C#N)c(=O)[nH]1,x,6.2%,-5.8%,-10.9%,75.2%,-6.7%
COC(=O)c1cccc(N2CCCC2=O)c1,0.4,3.2%,-23.7%,3.4%,11.2%,3.4%
CCc1ccc(NC(=O)CSc2nc(NS(=O)(=O)c3ccccc3)cc(=O)[nH]2)cc1,-0.4,-6.6%,20µM*,5.8%,28.7%,-21.2%
COC(=O)C1CC1[C@H](NC(=O)c1cccnc1)c1ccccc1 (some centres undefined),x,2.9%,x,-10.7%,-0.6%,x
CCc1ccc2oc(-c3cc(NC(=O)C(C)C)cc(C)c3O)nc2c1,x,-13.0%,-14.3%,-11.2%,0.1%,-2.8%
SMILES,PI5P4Ka inh,Pol kappa inh,POLB inh,FEN1 inh,Pol iota inh,POLH inh
CCCC1=C/C(=C/c2ccc(-c3ccccc3OC)o2)C(=O)O1,u,-38.1%,u,6.8%,u,25.1µM*
O=C(Cc1cccs1)Nc1nnc(Cc2ccc(F)cc2)s1,x,x,39.8µM*,x,x,x
O=C1N=C(N2CCOCC2)SC1=Cc1ccco1,6.4,-18.8%,x,6.2%,-20.8%,-16.9%
COc1ccc(NC(=O)CC2C(=O)N(c3ccc(C)cc3)C(=O)N2Cc2cccnc2)cc1 (centres undefined),x,1.1%,1.4%,16.4%,27.2%,-18.4%
COc1ccc(CN2C(=O)Cc3c2nc(N)c2c(N)nc(N4CCOCC4)c(C#N)c32)cc1,u,-0.4%,18.9%,-26.5%,7.94µM*,u
O=C(O)COc1cccc(-c2ocnc2-c2nc(-c3ccccc3)c(-c3ccccc3)o2)c1,x,-10.1%[19.4 µM],x,x,x,x
Cc1cc(C=C2C(=O)c3ccccc3C2=O)c(C)n1-c1cccc(C(=O)O)c1,-16.2,u,u,-33.8%,u,44.7µM*
CCN1C(=O)S/C(=C/c2c(OCc3ccc(C(=O)O)cc3)ccc3ccccc23)C1=O,6.3,-6.3%,50.1µM*,-9.8%,-1.9%,-13.5%
COc1ccc(-c2cc(-c3cccs3)c(C#N)c(SCC(=O)NCc3ccco3)n2)cc1,0.1,-3.6%,12.6µM*,6.3%,8.0%,10.0%
CN(C)c1ccc(/C=C(\C#N)C(=O)Nc2nc3c(s2)CCN(Cc2ccccc2)C3)cc1,x,-3.1%,10.0%,u,20µM*,u
COc1ccc2nc(-c3ccccc3)[nH]c(=O)c2c1,-2.6,-13.6%,x,-8.9%,-20.8%,2.4%
Cc1ccc2onc(CNC(=O)N3CCN(c4cccc(C)c4C)CC3)c2c1,x,-4.9%,9.4%,-13.9%,18.8%,u
COc1ccc(-c2cc(C(F)(F)F)n3nc(C(=O)NCC45CC6CC(CC(C6)C4)C5)cc3n2)cc1OC,x,-15.2%,3.2%,11.0%,-3.6%,-0.5%
CCN(CC)c1ccc(NC(=O)C2=CC=CN3CCS(=O)(=O)N=C23)cc1,1.2,8.0%,x,-4.6%,31.8%,-14.7%
CCOC(=O)C1=C(C)N(C)C(=O)NC1c1cc2c(cc1[N+](=O)[O-])OCO2 (centres undefined),-2.7,u,17.8µM*,-5.5%,2.82µM*,-14.1%
COc1ccc(C2CC(=O)N3CN(c4ccc(C)c(Cl)c4)CSC3=C2C#N)cc1 (centres undefined),-69.5*,0.0%,u,-30.6%,u,-7.7%
O=C(O)CC1S/C(=N/N=C/c2ccc(-c3ccc(Cl)cc3[N+](=O)[O-])o2)NC1=O (centres undefined),-52.4*,u,u,u,u,u
Cc1ccc(N2CC(C)Cn3c2nc2c3c(=O)n(CC(=O)O)c(=O)n2C)cc1 (centres undefined),x,-2.1%,35.7%,-11.5%,-7.5%,3.3%
O=C(NC1(C(F)(F)F)NC(=O)N(c2ccc(F)cc2)C1=O)c1cccs1 (centres undefined),0.2,-8.5%,1.3%,1.2%,15.2%,-21.7%
COc1cc(/C=C(\C#N)C(=O)Nc2nnc(C(F)(F)F)s2)ccc1OCc1ccc(C(F)(F)F)cc1C(F)(F)F,x,6.7µM*,x,u,x,x
